Source: PubChem
Hits are enriched below; roughly 21% of the tested compounds scored in any of these assays.
DT40 TDP1 no CPT: qHTS for Inhibitors of human tyrosyl-DNA phosphodiesterase 1 (TDP1): qHTS in cells in absence of CPT; actives 15% (n = 420,000); Potency, µM (titrated, usually from 46.2 µM), for the others: at the top dose activity change, negative = growth inhibition, actives largely listed as inhibitors; DT40 Tdp1-/- hTDP1 cells, no CPT, ATP luminescence, 48 h; note: potency is the fitted concentration of half-maximal effect; % is set by controls: 0 for no effect and ±100 for the full control effect; nearly all actives have a fitted effect of over 55% in size
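Stably hTDP1-transfected Tdp1-null chicken DT40 cells were treated with library compounds minus camptothecin and grown for at least 48 hr at 37 °C, after which cellular ATP was quantified by luminescence.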
ClpP mod: qHTS Assay for Activators of ClpP; ATP-dependent Clp protease proteolytic subunit (Bacillus subtilis (strain 168)), P80244; purified B. subtilis ClpP, FRET peptide cleavage, 20 min; Potency, µM (doses to about 57.5 µM), for the others: top-dose activity change, negative = active; actives 1.9% (n = 340,000); AID 651965, 2013; active = well fitted falling curve with a large enough effect; inconclusive = small, poorly fitted or top-dose-only effect; inactive = no such curve, though single readings can be large or run the other way; note: potency is the fitted concentration of half-maximal effect; the source files actives as falling curves though it sought activators and does not explain the sign; nearly all actives have a fitted effect of over 65% in size
Target sequence (P80244 whole entry, looked up): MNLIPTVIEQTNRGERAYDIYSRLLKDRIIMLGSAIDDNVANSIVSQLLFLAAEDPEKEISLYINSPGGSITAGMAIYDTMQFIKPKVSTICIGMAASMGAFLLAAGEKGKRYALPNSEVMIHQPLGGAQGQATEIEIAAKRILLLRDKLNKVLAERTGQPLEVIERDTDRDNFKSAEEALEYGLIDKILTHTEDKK
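Buffer: 100 mM Tris/HCl pH8, 100 mM KCl, 0.05% low protease BSA, 2.5% glycerol, 0.01% Tween-20. ClpP 10 microg/mL final; 20 min RT; delta FRET normalized to ADEP and DMSO controls.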
IL-1B inflam inh: qHTS for Inhibitors of Inflammasome Signaling: IL-1-beta AlphaLISA Primary Screen | THP-1 LPS/ATP IL-1B secretion, AlphaLISA, 16 h; stronger effect = lower value | AID 743279, 2014 | activity change, % at 57.5 µM | actives 4.7% (n = 360,000); in the data active = activity change below about -50%; inconclusive = mostly about -30% to -49%; note: % is set by controls: 0 for no effect and ±100 for the full control effect
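Secreted IL-1B measured by AlphaLISA bead assay after 16 h compound exposure of THP-1 cells; compounds (final up to 57.5 uM) added 1 h before LPS (250 ng/mL) and ATP (1.25 mM) stimulation; lower signal means less secretion.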
DRD3 antagonist: qHTS of D3 Dopamine Receptor Antagonist: qHTS; D3R cells, DiscoveRx beta-arrestin luminescence, antagonist mode; stronger effect = lower value; max response, negative = inhibition, %; actives 2.5% (n = 360,000); AID 652054, 2013; in the data active = max response below about -50%; inconclusive = no clear call, values can overlap the other calls; note: % is set by controls: 0 for no effect and ±100 for the full control effect
Target sequence (P35462 whole entry, looked up): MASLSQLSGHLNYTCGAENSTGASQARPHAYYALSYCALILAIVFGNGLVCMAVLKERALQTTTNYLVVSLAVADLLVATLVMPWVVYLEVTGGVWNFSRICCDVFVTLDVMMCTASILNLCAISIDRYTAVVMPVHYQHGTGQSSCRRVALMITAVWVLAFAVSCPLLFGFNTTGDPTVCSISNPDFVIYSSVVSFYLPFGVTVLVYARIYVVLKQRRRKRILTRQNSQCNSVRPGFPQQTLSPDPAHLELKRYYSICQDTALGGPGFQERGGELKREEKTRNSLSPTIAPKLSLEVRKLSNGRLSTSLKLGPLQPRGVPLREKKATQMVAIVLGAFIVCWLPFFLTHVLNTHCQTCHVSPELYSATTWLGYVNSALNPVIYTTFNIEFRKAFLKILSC
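Cells expressing the human receptor were seeded at 1500 cells/well, incubated overnight at 37 degrees C in 5% CO2, then exposed to library compounds with dopamine controls for 90 minutes at 37 degrees C before luminescent detection.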
DT40 TDP1 CPT: qHTS for Inhibitors of human tyrosyl-DNA phosphodiesterase 1 (TDP1): qHTS in cells in presence of CPT; chicken DT40 Tdp1-/-;hTDP1 cells + 20 nM CPT, ATP luminescence, 48 h; Potency, µM (highest dose often 46.2 µM), without a hit: top-dose activity change, negative = growth inhibition, actives largely listed as inhibitors; actives 12% (n = 420,000); AID 686979, 2013; note: potency is the fitted concentration of half-maximal effect; % is set by controls: 0 for no effect and ±100 for the full control effect; nearly all actives have a fitted effect of over 55% in size
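Chicken DT40 Tdp1-/- cells complemented with human TDP1, 400 cells/well, exposed to compounds plus 20 nM camptothecin for at least 48 h at 37 C; viability read as ATP content by CellTiter-Glo luminescence.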
D3 ag: qHTS of D3 Dopamine Receptor Agonist: qHTS | D(3) dopamine receptor (Homo sapiens), P35462 | D3R DiscoveRx beta-arrestin cells, luminescence, 90 min | max activation, % | actives 0.58% (n = 410,000) | AID 652048, 2013; in the data active = max activation above about 30%; note: 0% is about no effect
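Cells at 1500/well, incubated overnight, then treated with pinned compounds (dopamine as control) for 90 min at 37 degrees C. DiscoveRx reagent added for 30 - 60 minutes at room temperature; luminescence read.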
* hit, by the source's call; ? = inconclusive; · = no result shown; [ ] = remark or other dose. Unless noted, calls come from the whole dose curve; as a rule, active = well fitted inhibition curve with a large enough effect; inconclusive = small, poorly fitted or top-dose-only effect; inactive = flat fitted curve, though single readings scatter.

SMILES	DT40 TDP1 no CPT	ClpP mod	IL-1B inflam inh	DRD3 antagonist	DT40 TDP1 CPT	D3 ag
Cc1ccc(C(=O)NC2CCN(CC(=O)Nc3cccc([N+](=O)[O-])c3)CC2)cc1	?	-1.8%	-6.1	-22.3	-44.8%	1.4
CC(C)c1ccc([C@@H]2O[C@H](CCc3ccccc3)Cc3[nH][nH]c(=O)c32)cc1	?	-1.3%	-10.0	-14.2	-28.8%	-3.3
O=C(COC(=O)c1cc(S(=O)(=O)N2CCCCC2)ccc1N1CCOCC1)NC1CCS(=O)(=O)C1 (stereo unspecified)	-1.6%	·	-3.9	1.2	5.1%	2.4
Cc1ccc2c(c1)N(C(=O)CCC(=O)NCc1ccccc1)CC(C)O2 (stereo unspecified)	-6.5%	-3.4%	-16.3	-15.4	3.7%	-3.0
COc1ccccc1N(C(=O)c1snc(C(N)=O)c1N)C(C(=O)NC1CCCCC1)c1cccc(OC)c1OC (stereo unspecified)	16.4µM*	·	0.0	-8.7	?	-5.6
CCOC(=O)C1=C(CSc2nc3ccccc3s2)NC(=O)NC1c1cccc([N+](=O)[O-])c1 (stereo unspecified)	?	-17.0%	-17.3	6.0	18.4µM*	-8.0
Cn1c(SCc2nc(-c3ccc(Cl)cc3)no2)nnc1-c1cccs1	16.4µM*	4.5%	?	12.1	?	-12.6
CCCn1c(-c2ccccc2)nc2c(=O)n(C)c(=O)[nH]c21	0.2%	?	4.7	-4.5	-5.5%	0.9
CCN(CC(=O)NCC(=O)Nc1ccc(Br)cc1C)Cc1ccccc1	?	·	-62.8*	5.3	-19.3%	-6.6
CC1(C)CCC(=O)N2CC[C@H]3C[C@H](OC(=O)Nc4ccc5c(c4)OCO5)C[C@@H]1[C@H]32	?	1.0%	-15.0	-24.2	?	3.5
COc1ccc(NC(=O)c2cc(-c3ccc(C)cc3)on2)cc1OC	1.5%	?	-13.8	6.3	1.6%	1.8
CC(C)Cc1nc2sc3c(c2c(=O)n1N)CC(C)(C)OC3	10.3µM*	·	-3.6	10.5	18.4µM*	16.0
COc1ccc(NC(=O)c2cc3ccc4c5ccccc5[nH]c4c3cc2O)cc1	-15.6%	·	-19.1	-3.7	-0.1%	5.6
CCC(C)(C)c1ccc(OCCCC[n+]2ccc(C)cc2)c(C(C)(C)CC)c1	1.16µM*	-0.2%	-95.1*	1.5	2.31µM*	-2.9
CC/C(=N\NC(=O)c1cc(C)oc1C)c1ccc(OC(F)F)cc1	?	-2.8%	18.4	-13.7	?	-10.5
CCN(CC1COc2ccccc2O1)C(=S)NC1CC2CCC1C2 (stereo unspecified)	-2.8%	-2.1%	35.4	-1.5	-5.5%	1.5
COC(=O)C1=C(C(=O)OC)SC2(S1)C(C(=O)OC)=C(C(=O)OC)SC1=C2c2cc(C)ccc2NC1(C)C	14.6µM*	-1.7%	-20.6	-15.8	20.6µM*	1.0
Clc1ccccc1CNc1ncnc2c1c(-c1ccccc1)cn2-c1ccccc1	?	?	·	·	?	4.9
CCC(=O)N1CCc2cc(S(=O)(=O)Nc3ccc4c(c3)OCCO4)ccc21	5.17µM*	-2.3%	?	21.8	9.2µM*	12.9
CCC(C)NCC(=O)Nc1cc(S(=O)(=O)N(CC)c2ccccc2)ccc1Cl (stereo unspecified)	23.1µM*	-8.2%	-52.9*	4.3	20.6µM*	-1.5
O=c1cc(-c2ccccc2)[nH]c2ccc(F)cc12	0.517µM*	-17.8%	79.2	-10.8	0.92µM*	22.8
CCOC(=O)c1c(N)sc2c(NC(C)=O)cccc12	0.2%	1.9%	1.7	-80.7*	6.8%	0.2
CC1(C)C[C@H]2C3=CCC4[C@@]5(C)CC[C@H](O[C@@H]6O[C@H](C(=O)O)[C@@H](O)[C@H](O)[C@H]6O)[C@@](C)(CO)C5CC[C@@]4(C)[C@]3(C)C[C@H](O)[C@@]2(CO)[C@@H](O)[C@@H]1O (stereo partly specified)	0.0%	0.0%	27.5	13.8	5.2%	-2.9
O=C(NCc1ccc(F)cc1)c1cc2ccccc2o1	-11.2%	·	13.9	0.6	6.2%	-0.7
COc1cccc(OC)c1OC(=O)c1ccccc1	-14.6%	-1.3%	-8.7	2.9	-0.3%	-0.1
SMILES	DT40 TDP1 no CPT	ClpP mod	IL-1B inflam inh	DRD3 antagonist	DT40 TDP1 CPT	D3 ag
CCOc1ccc2nc(N3CCC(C(=O)NCCCN4CCOCC4)CC3)sc2c1	?	·	-65.8*	-16.9	-3.4%	5.1
COc1cc(C2C=C(C34CC5CC(CC(C5)C3)C4)NC(=S)N2)cc(OC)c1OC (stereo unspecified)	5.8µM*	-0.9%	0.0	-81.7*	?	-17.4
COc1ccccc1NC(=O)N1CCOc2ccccc21	-13.4%	-1.4%	·	·	-35.2%	1.2
CCOC(=O)c1ccccc1NC(=O)Cn1cc(C(=O)c2cccc(OC)c2)c(=O)c2ccc(C)nc21	0.9%	-1.7%	·	·	-4.9%	1.0
COc1cccc(C(=O)Nc2c3c(nn2-c2ccc(Cl)cc2)CS(=O)(=O)C3)c1	?	-0.7%	·	·	-19.2%	-6.3
O=C(NC1CC1)c1ccc(S(=O)(=O)NC2CCCCCC2)cc1	?	0.4%	3.7	16.5	?	16.9
CC(C)c1ccc(NC(=O)CSc2nc(=O)n(Cc3ccccn3)c3c2CCC3)cc1	18.4µM*	-2.4%	·	·	23.1µM*	-6.5
CCCc1cc(=O)oc2cc(C)cc(OCC(=O)N3CCC(C(N)=O)CC3)c12	-2.5%	4.5%	11.6	0.0	15.0%	2.5
O=C(NCCCn1ccnc1)c1ccc(N2CCCCCC2)c([N+](=O)[O-])c1	?	·	-16.8	?	18.4µM*	-16.5
COc1cc(CNCc2ccccn2)ccc1OCC(N)=O	-10.0%	-0.2%	10.4	-16.9	5.5%	1.6
